Read-out in assay [1]: Interleukin-1 alpha (IL1a), IL1A (gene 3552)
The assay can be described thus: BSK_LPS_IL1a: BioMAP Diversity Plus: LPS Assay for Interleukin-1 alpha (IL1a) Biomarker Activity (AID 2283080). Particulars: primary human HUVEC with PBMC; actives raise or lower the signal. An outline of the steps:
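HUVEC/PBMC co-culture, LPS system; 24 h after dosing; IL-1a by ELISA; gain or loss of signal fitted bidirectionally vs DMSO baseline.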

Read-out in assay [2]: Monocyte Chemoattractant Protein-1 (MCP1), CCL2 (gene 6347)
The experiment in a line: BSK_LPS_MCP1: BioMAP Diversity Plus: LPS Assay for Monocyte Chemoattractant Protein-1 (MCP1) Biomarker Activity (AID 2283081).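 For AC50: secreted MCP-1 protein quantified by ELISA in culture supernatant.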 Conditions: primary human HUVEC with PBMC; actives raise or lower the signal. An outline of the steps: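 ELISA read-out of MCP-1 after 24 h chemical dosing of a human umbilical vein endothelial cell/peripheral blood mononuclear cell co-culture stimulated with LPS. Gain or loss of signal fitted relative to DMSO controls.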

Assay [3] is described as follows: BSK_LPS_PGE2: BioMAP Diversity Plus: LPS Assay for Prostaglandin E2 (PGE2) Biomarker Activity (AID 2283082).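 For AC50: secreted prostaglandin E2 measured by ELISA in LPS-stimulated co-culture.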 Conditions: primary human HUVEC with PBMC; actives raise or lower the signal. An outline of the steps:
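LPS-activated HUVEC/PBMC co-culture; cmpd dosed, 24 h; PGE2 by ELISA; bidirectional fit vs DMSO; SRB (0.1%, TCA-fixed, 560 nm) in parallel plates for overt cytotox.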

Read-out in assay [4]: Macrophage colony-stimulating factor (MCSF), CSF1 (gene 1435)
The experiment in a line: BSK_LPS_MCSF: BioMAP Diversity Plus: LPS Assay for Macrophage colony-stimulating factor (MCSF) Biomarker Activity (AID 2283083). Conditions: primary human HUVEC with PBMC; actives raise or lower the signal. An outline of the steps: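 HUVEC + PBMC co-culture (human primary), 24 h post-dose; M-CSF by ELISA; gain/loss of signal fitted bidirectionally vs DMSO baseline.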

Read-out in assay [5]: Tissue Factor, F3 (gene 2152)
The assay can be described thus: BSK_LPS_TissueFactor: BioMAP Diversity Plus: LPS Assay for Tissue Factor Biomarker Activity (AID 2283084). Particulars: primary human HUVEC with PBMC; actives raise or lower the signal. In a few lines:
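HUVEC/PBMC co-culture, LPS-activated; CD142 ELISA read 24 h post-dose; bidirectional curve fit vs DMSO negative control.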

Read-out in assay [6]: Tumor necrosis factor (Homo sapiens) (UniProt P01375)
The assay can be described thus: BSK_LPS_TNFa: BioMAP Diversity Plus: LPS Assay for Tumour Necrosis Factor alpha (TNFa) Biomarker Activity (AID 2283085). Particulars: primary human HUVEC with PBMC; actives raise or lower the signal. In a few lines:
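Read-out is ELISA of TNFa in primary human endothelial cell–PBMC co-cultures at 24 h after compound. Activity in either direction was fitted against DMSO.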

Read-out in assay [7]: Vascular cell adhesion molecule 1 (VCAM1), VCAM1 (gene 7412)
The experiment in a line: BSK_LPS_VCAM1: BioMAP Diversity Plus: LPS Assay for Vascular cell adhesion molecule 1 (VCAM1) Biomarker Activity (AID 2283086). Conditions: primary human HUVEC with PBMC; actives raise or lower the signal. An outline of the steps: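 HUVEC + PBMC co-culture, LPS system; compound 24 h; VCAM-1 by ELISA; bidirectional fit vs DMSO control; parallel SRB (0.1%, TCA-fixed, 560 nm) for cytotoxicity.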

Read-out in another assay: CD38, CD38 (gene 952)
The experiment in a line: BSK_SAg_CD38: BioMAP Diversity Plus: SAg Assay for CD38 Biomarker Activity (AID 2283087). Particulars: primary human HUVEC with PBMC; actives raise or lower the signal. In a few lines: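 Human HUVEC plus PBMC co-culture stimulated with superantigen; CD38 measured by ELISA 24 h after chemical dosing. Fluorescence read-out, bidirectional fit against DMSO; cytotoxicity tracked in parallel by SRB and Alamar Blue.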

Read-out in another assay: CD40, CD40 (gene 958)
The assay can be described thus: BSK_SAg_CD40: BioMAP Diversity Plus: SAg Assay for CD40 Biomarker Activity (AID 2283088). Particulars: primary human HUVEC with PBMC; actives raise or lower the signal. An outline of the steps: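 HUVEC/PBMC co-culture, 24 h post-dose; CD40 by ELISA, fluorescence intensity; bidirectional fit vs DMSO negative control.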

Read-out in the next assay: CD69, CD69 (gene 969)
The experiment in a line: BSK_SAg_CD69: BioMAP Diversity Plus: SAg Assay for CD69 Biomarker Activity (AID 2283089).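 For AC50: cell surface CD69 protein quantified by ELISA with fluorescence detection.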 Particulars: primary human HUVEC with PBMC; actives raise or lower the signal. An outline of the steps: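 Values derive from bidirectional fitting relative to DMSO vehicle. Cells: umbilical vein endothelium plus peripheral blood mononuclear cells, treated 24 h before fluorescent ELISA for CD69.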

Read-out in assay [8]: Monocyte Chemoattractant Protein-1 (MCP1), CCL2 (gene 6347)
The assay can be described thus: BSK_SAg_MCP1: BioMAP Diversity Plus: SAg Assay for Monocyte Chemoattractant Protein-1 (MCP1) Biomarker Activity (AID 2283090). Conditions: primary human HUVEC with PBMC; actives raise or lower the signal. An outline of the steps: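 MCP-1 levels in the endothelial–PBMC SAg co-culture were quantified by ELISA at 24 h post-dosing; both increases and decreases versus DMSO scored. Cytotoxicity monitored by SRB total protein in parallel cultures.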

Read-out in assay [9]: E-selectin (Homo sapiens) (UniProt P16581)
The assay can be described thus: BSK_SAg_Eselectin: BioMAP Diversity Plus: SAg Assay for Eselectin Biomarker Activity (AID 2283091). Conditions: primary human HUVEC with PBMC; actives raise or lower the signal. An outline of the steps: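 E-selectin ELISA readout at 24 h post-dosing in human umbilical vein endothelial cell/PBMC co-culture; gain or loss of signal fitted relative to DMSO baseline.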

Read-out in assay [10]: Monokine induced gamma interferon (MIG), CXCL9 (gene 4283)
The experiment in a line: BSK_SAg_MIG: BioMAP Diversity Plus: SAg Assay for Monokine induced gamma interferon (MIG) Biomarker Activity (AID 2283092). Particulars: primary human HUVEC with PBMC; actives raise or lower the signal. In a few lines: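 Values reflect bidirectional fitting of ELISA-measured MIG against DMSO vehicle, taken 24 h after dosing of a co-culture of human umbilical vein endothelial cells and peripheral blood mononuclear cells.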

A short description of assay [11]: BSK_SAg_PBMCCytotoxicity: PBMC Cytotoxicity Assessment in the BioMAP Diversity Plus: SAg Assay (AID 2283093).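 For AC50: PBMC superantigen activated with SEB plus TSST-1 one hour after compound addition.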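 Note: PBMC viability measured as Alamar Blue reduction fluorescence at 546/580 nm; fitted both ways against DMSO so a hit may be loss or gain of signal.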 Particulars: primary human HUVEC with PBMC. An outline of the steps: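 Human umbilical vein endothelial cells co-cultured with PBMC; PBMC (75,000/well) pre-treated with compound 1 h, then activated with SEB and TSST-1 (20 ng/mL final each) for 90 h. Alamar Blue added 6 h, fluorescence 546/580 nm; bidirectional fit versus DMSO.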

Read-out in assay [12]: Interleukin-8 (IL8), CXCL8 (gene 3576)
The assay can be described thus: BSK_SAg_IL8: BioMAP Diversity Plus: SAg Assay for Interleukin-8 (IL8) Biomarker Activity (AID 2283094). Particulars: primary human HUVEC with PBMC; actives raise or lower the signal. In a few lines:
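ELISA read-out of IL-8 in a primary human vascular co-culture (umbilical vein endothelium plus PBMC), taken 24 h after compound addition. Values derive from bidirectional fits against DMSO negative controls.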

Assay [13] can be described thus: BSK_SAg_Proliferation: Cell Proliferation Assessment in the BioMAP Diversity Plus: SAg Assay (AID 2283095).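 Note: relative cell number as total protein by SRB absorbance in sub-confluent culture.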 Conditions: primary human HUVEC with PBMC. An outline of the steps: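 Cells (endothelium plus PBMC, human primary) were dosed with chemical, cultured 96 h, fixed in 10% TCA and stained with 0.1% SRB. Absorbance at 560 nm gave relative protein, fitted bidirectionally relative to DMSO.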

Assay [14] in a line: BSK_SAg_SRB: Viability Assessment in the BioMAP Diversity Plus: SAg Assay (AID 2283096).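 Note: cells read one day after compound addition; hits may be either gain or loss of signal compared with DMSO.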 Particulars: primary human HUVEC with PBMC. An outline of the steps: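 Endothelial/PBMC primary human co-culture; compound 24 h; fix 10% TCA, stain 0.1% SRB, A560; protein content as cytotoxicity proxy; bidirectional curve fit, DMSO = baseline.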
For assay [15], the target named is human CYP19A1, CYP19A1 (gene 1588) (UniProt P11511). The assay can be described thus: NVS_ADME_hCYP19A1: NovaScreen (NVS) CYP450-related Enzyme Activity (ADME) Assay for human CYP19A1 (AID 2283098; active = hit-call score of the fitted dose curve at least 0.9, where 1 is the maximum;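 for AC50: potency for inhibitors seen as loss of fluorescent enzyme signal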). In a few lines:
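Cell-free enzyme assay with recombinant protein and a specific fluorogenic substrate, read by fluorescence intensity 0.5 h after dosing. Primary screen ran in duplicate at 10 uM; actives were retested in concentration series. Loss of signal versus acetonitrile baseline.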

For assay [16], the target named is human CYP1A1, CYP1A1 (gene 1543) (UniProt P04798). The assay can be described thus: NVS_ADME_hCYP1A1: NovaScreen (NVS) CYP450-related Enzyme Activity (ADME) Assay for human CYP1A1 (AID 2283100; active = hit-call score of the fitted dose curve at least 0.9, where 1 is the maximum). An outline of the steps:
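Read-out: fluorescence intensity from enzymatic turnover of substrate by recombinant CYP1A1, loss of signal indicating inhibition. Incubation 1 h post-dose. Primary single-point 10 uM in duplicate; actives rerun singly with top concentration 20 uM.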

“And” between values parts separate entries of the source, which are not always exact repeats. Equal entries are not always repeated. Results filed as inconclusive are left out. A structure can be active in one record and inactive in another. The source made the active and inactive calls. Rule for the calls, unless noted: active = hit-call score of the fitted dose curve at least 0.9, where 1 is the maximum; inactive = score below 0.9.

Chain of Tumor necrosis factor (Homo sapiens) (P01375 whole entry, looked up): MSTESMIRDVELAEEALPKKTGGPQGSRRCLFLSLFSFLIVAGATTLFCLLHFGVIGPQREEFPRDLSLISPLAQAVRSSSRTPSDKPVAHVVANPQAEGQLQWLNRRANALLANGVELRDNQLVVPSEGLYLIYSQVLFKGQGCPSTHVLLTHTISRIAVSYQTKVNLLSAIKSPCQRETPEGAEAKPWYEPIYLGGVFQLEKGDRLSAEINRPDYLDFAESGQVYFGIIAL
Chain of human CYP19A1, CYP19A1 (gene 1588) (P11511 whole entry, looked up): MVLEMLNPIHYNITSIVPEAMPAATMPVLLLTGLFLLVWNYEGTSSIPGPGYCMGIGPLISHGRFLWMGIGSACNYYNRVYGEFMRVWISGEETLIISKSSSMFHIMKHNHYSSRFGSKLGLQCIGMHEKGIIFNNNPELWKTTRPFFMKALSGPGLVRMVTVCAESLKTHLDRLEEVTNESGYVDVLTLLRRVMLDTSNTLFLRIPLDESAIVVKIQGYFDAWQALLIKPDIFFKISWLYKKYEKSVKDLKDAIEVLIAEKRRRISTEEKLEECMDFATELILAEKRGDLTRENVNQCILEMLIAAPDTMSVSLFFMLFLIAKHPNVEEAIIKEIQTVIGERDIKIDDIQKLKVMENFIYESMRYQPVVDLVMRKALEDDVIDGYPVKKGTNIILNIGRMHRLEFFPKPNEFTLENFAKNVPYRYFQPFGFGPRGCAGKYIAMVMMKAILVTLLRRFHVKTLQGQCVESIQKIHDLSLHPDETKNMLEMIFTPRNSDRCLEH
Chain of E-selectin (Homo sapiens) (P16581 whole entry, looked up): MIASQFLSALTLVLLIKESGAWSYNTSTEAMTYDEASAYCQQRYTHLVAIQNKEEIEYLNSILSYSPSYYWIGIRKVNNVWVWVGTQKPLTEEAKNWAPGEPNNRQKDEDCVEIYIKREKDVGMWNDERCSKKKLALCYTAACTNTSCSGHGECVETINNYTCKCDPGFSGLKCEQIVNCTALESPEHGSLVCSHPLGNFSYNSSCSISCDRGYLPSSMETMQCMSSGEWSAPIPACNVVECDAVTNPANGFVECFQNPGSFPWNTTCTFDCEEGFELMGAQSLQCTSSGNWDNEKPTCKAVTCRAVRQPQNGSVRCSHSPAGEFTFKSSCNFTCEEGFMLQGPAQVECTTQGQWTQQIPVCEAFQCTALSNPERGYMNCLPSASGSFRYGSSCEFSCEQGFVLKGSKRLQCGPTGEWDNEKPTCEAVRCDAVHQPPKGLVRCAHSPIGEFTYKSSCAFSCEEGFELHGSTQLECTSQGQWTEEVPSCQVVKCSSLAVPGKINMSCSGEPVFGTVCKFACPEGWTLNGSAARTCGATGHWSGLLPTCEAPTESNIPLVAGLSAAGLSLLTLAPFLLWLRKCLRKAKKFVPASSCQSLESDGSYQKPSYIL
Chain of human CYP1A1, CYP1A1 (gene 1543) (P04798 whole entry, looked up): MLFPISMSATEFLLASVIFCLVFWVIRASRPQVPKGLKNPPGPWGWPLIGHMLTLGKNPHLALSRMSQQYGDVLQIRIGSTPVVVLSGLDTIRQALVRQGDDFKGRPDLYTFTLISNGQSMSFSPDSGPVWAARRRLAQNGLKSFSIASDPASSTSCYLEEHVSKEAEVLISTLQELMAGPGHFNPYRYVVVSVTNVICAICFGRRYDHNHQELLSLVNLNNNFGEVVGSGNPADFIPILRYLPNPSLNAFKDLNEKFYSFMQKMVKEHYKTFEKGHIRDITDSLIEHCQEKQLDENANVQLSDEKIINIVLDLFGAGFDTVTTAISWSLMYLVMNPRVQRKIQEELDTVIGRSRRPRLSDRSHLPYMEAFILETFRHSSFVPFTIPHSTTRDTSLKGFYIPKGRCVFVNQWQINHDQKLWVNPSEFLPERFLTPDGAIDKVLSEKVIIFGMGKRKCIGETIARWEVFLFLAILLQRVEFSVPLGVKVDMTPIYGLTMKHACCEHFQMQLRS

In the case of `O=[N+]([O-])c1c(Cl)c(Cl)c(Cl)c(Cl)c1Cl`, the outcome is “inactive” in assay [1]; “inactive” in assay [2]; “inactive” in assay [3]; “inactive” in assay [5]; “inactive” with CD38, CD38 (gene 952); “inactive” in the assay with CD40, CD40 (gene 958). The outcome is “inactive” with CD69, CD69 (gene 969); “inactive” in [8]; “inactive” in assay [10]; “inactive” in assay [11]; “inactive” in assay [12]; “inactive” in assay [14]. For the same compound, the compound was classed as inactive in assay [15] and in [16]. The AC50 in [4] was 22.4 µM (active); in assay [6], 25.9 µM (active); in assay [7] it was 25.5 µM (active); in [9], 20 µM (active); in assay [13], 31.2 µM (active).
Turning to `CC1(C)C(C=C(Cl)Cl)C1C(=O)OC(C#N)c1ccc(F)c(Oc2ccccc2)c1` (stereo not given), the result in [1], in [2], in assay [4], in [5], in assay [6] and in assay [7] was inactive. Also, the outcome in the assay with CD38, CD38 (gene 952) is “inactive”; in the assay with CD40, CD40 (gene 958), “inactive”; in the assay with CD69, CD69 (gene 969), “inactive”; in assay [9], “inactive”; in assay [10], “inactive”; in assay [11], “inactive”. Besides, the outcome in assay [12] and in [15] was inactive. Also, the AC50 was 5.22 µM (active) in [3], 7.41 µM (active) in assay [8], 29.9 µM (active) in [13] and 14.2 µM (active) in [14].
Take `Oc1ccc(Cl)cc1Cc1ccccc1`: the concentration at half-maximal activity (AC50) in [1] was 31.8 µM (active) [middle of 6 runs]; in assay [2] it was 32.5 µM (active) [middle of 7 runs]; in assay [4], 29.6 µM (active) [middle of 7 runs]; in assay [5], 33.6 µM (active) [middle of 7 runs]; in [6], 32 µM (active) [middle of 7 runs]; in [7] it was 32.5 µM (active) [middle of 6 runs]. Further, the AC50 is 33.6 µM (active) [middle of 6 runs] with CD38, CD38 (gene 952); 29.4 µM (active) [middle of 6 runs] in the assay with CD40, CD40 (gene 958); 32.7 µM (active) [middle of 7 runs] with CD69, CD69 (gene 969); 34.9 µM (active) [middle of 7 runs] in [8]; 32.5 µM (active) [middle of 5 runs] in [9]; 36.8 µM (active) [middle of 7 runs] in [10]. Besides, the AC50 in assay [11] is 27.2 µM (active) [middle of 7 runs]; in assay [12], 31.7 µM (active) [middle of 7 runs]; in assay [14] it was 29.4 µM (active) [middle of 7 runs]; in assay [15], 3.11 µM (active) and 2.49 µM (active). Further, the compound was called inactive in [15] and in assay [16].

(Values after PubChem BioAssay (EPA / NIEHS).)
